The target of the first assay is Fibroblast growth factor 10 (Homo sapiens) (UniProt O15520). As to the kind of experiment: FGF10 binders on small-molecule microarrays, primary screen, biochemical, small-molecule microarray, 635 nm fluorescence (AID 1102). As to conditions: FGF10 binding, fluorescence 635 nm, higher = more signal.
Sequence of Fibroblast growth factor 10 (Homo sapiens) (O15520 whole entry, looked up): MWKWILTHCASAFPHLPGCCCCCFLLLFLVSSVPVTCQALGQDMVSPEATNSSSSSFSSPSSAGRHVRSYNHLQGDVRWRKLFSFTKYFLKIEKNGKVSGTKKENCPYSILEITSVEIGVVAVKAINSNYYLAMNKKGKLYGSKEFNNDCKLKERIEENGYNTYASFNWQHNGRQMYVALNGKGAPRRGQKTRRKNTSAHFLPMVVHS
Take `C#C[C@H](O[Si](C#CCCCCCC)(C(C)C)C(C)C)c1ccccc1`: the composite z-score is -0.0831.

The compound `C=CCNC(=O)[C@H]1[C@@H]2C(=O)O[C@@H](c3ccccc3)[C@@H](c3ccccc3)N2[C@@H](c2ccc(O)cc2)[C@]12C(=O)Nc1ccc(C#Cc3ccc(OC)cc3)cc12` showed a composite z-score of 0.782.

Consider `[N-]=[N+]=NCc1ccccc1C[C@@]1(C(=O)NCc2ccccc2)N=C(c2ccc(OCCCO)cc2)O[C@@H]1c1ccccc1CN=[N+]=[N-]`, for which the composite z-score is 0.639.

Take `C[N+](C)(C)CCCC[C@@H]1NC(=O)[C@H]2C[C@@H](C(=O)O)[C@@H](c3cccc(OCCO)c3)N2C1=O`: the composite z-score was determined as 1.4.

On to `C=CCN1Cc2ccccc2C[C@@]2(COC(c3ccc(OCCCO)cc3)=N2)C1=O`, for which the composite z-score was 0.489.

Compound `[N-]=[N+]=NCc1ccccc1C[C@]1(C(N)=O)N=C(c2ccc(OCCCO)cc2)O[C@H]1c1ccccc1N=[N+]=[N-]` showed a composite z-score of 0.617.

With `CC(C)N1C(=O)c2ccccc2[C@](C)(C(=O)NCCCN(C)C)[C@@H]1c1ccc(CO)cc1`, the composite z-score was -0.543.

The compound `COCCOC(=O)N1C(=O)[C@@]2(c3ccccc31)[C@H](C(=O)N1CCCCCCC1)[C@H]1C(=O)O[C@H](c3ccccc3)[C@H](c3ccccc3)N1[C@@H]2c1ccccc1OCCO` showed a composite z-score of 1.09.

Compound `C=C(COC)C(=O)CC[C@@H](OC(=O)c1ccccc1-c1ccccc1C(=O)O)c1ccc(CO)o1` had a composite z-score of 1.57.

Regarding `COCCn1c(C(=O)N2CCCC2)cc2c1C[C@H]1CN(C(=O)c3ccccc3)[C@@](Cc3ccc(OC)cc3)(C(=O)OC)[C@@H]21`, the composite z-score stood at 0.344.

On to `COc1ccc([Si](C)(C)[C@H]2[C@H](CC(=O)N3CCC[C@H]3CO)O[C@@]3(C(=O)N(c4ccccc4)c4ccccc43)[C@@H]2C)cc1`, for which the composite z-score was -0.174.

As to `C=CCC(OC(C)=O)[C@@H]1[C@@H](N(Cc2cc3ccccc3o2)C(=O)c2ccc(-c3ccccc3)cc2)c2cc(OCCCO)ccc2N1C(=O)Cc1ccc2ccccc2c1` (some centres undefined), the composite z-score is -0.0752.

Turning to `C/C=C/[C@H](CCn1cc([C@H](O)c2ccccc2)nn1)[Si](C)(C)c1ccc(OC)cc1`, the composite z-score was -0.607.

For the compound `CCCC[C@@H]1C[C@H]1[C@@H](NC(=O)c1ccccc1)c1ccccc1`, the composite z-score was -0.232.

For `O=C1OCCC=C[C@H]2OC34C=CCN(c5ccc6ccccc6c5)C(=O)[C@H]3N(CCCCCCO)C(=O)[C@@H]4C12` (some centres undefined), the composite z-score was -0.916.

`COc1ccc([Si](C)(C)[C@H]2[C@H](CC(=O)N(CCO)Cc3ccccc3)O[C@@]3(C(=O)N(Cc4cccc(N5C(=O)c6cccc7cccc5c67)c4)c4ccccc43)[C@@H]2C)cc1`: the composite z-score worked out at 0.158.

`C=CCC(OC(C)=O)[C@@H]1[C@@H](N(Cc2cc3ccccc3o2)C(=O)c2cccc3ccccc23)c2cc(OCCCO)ccc2N1C(=O)Cc1ccc(OC)cc1` (some centres undefined) registered a composite z-score of 0.568.

As to `COC(=O)[C@@]1(Cc2ccc(OC)cc2)[C@H]2c3cc(C(=O)N4CCCC4)n(CCc4ccccn4)c3C[C@H]2CN1C(=O)c1ccccc1`, the composite z-score was 0.289.

Compound `C=CCN1C(=O)[C@]2(Cc3ccccc31)N=C(c1ccc(OCCCO)cc1)O[C@@H]2c1ccccc1` had a composite z-score of 1.43.

Regarding `CCCC[C@H]1OB(O)C[C@H]2C1=C(C)Cn1c(=O)n(-c3ccccc3)c(=O)n12`, the composite z-score stood at 0.49.

On to `CCN(CC)c1ccc(N2CC=CC34O[C@@H]5C=CCOC(=O)[C@@H]5[C@H]3C(=O)N(CCCCCO)[C@@H]4C2=O)cc1` (some centres undefined), for which the composite z-score stood at 0.126.

`C#C[C@H]1Oc2ccccc2S(=O)(=O)N2CCC[C@@H]12`: the composite z-score is -0.0502.

For the compound `O=C1C[C@@](C(=O)O)(c2ccc([N+](=O)[O-])cc2)[C@@H](c2ccc(CO)cc2I)N1CC12CC3CC(CC(C3)C1)C2`, the composite z-score came to 0.248.

Turning to `CCOC(=O)N1C(c2ccc(OCCCO)cc2)=NC(C(=O)OC)N1C(=O)OCC` (centres undefined), the composite z-score was 0.909.

The subject of the next assay is glycogen synthase kinase-3 (GSK3A per assay name; protocol says GSK3B). The assay can be described thus: GSK3 binders on small-molecule microarrays, primary screen, biochemical, small-molecule microarray, 635 nm fluorescence, GSK3A (AID 1103). Note: the record names both GSK3A and GSK3B. As to conditions: small-molecule microarray binding, fluorescence 635 nm; higher = more signal.
Consider `C=C(CCCC)C(=O)CC[C@@H](OC(=O)c1ccccc1-c1ccccc1C(=O)O)c1ccc(CO)o1`, for which the composite z-score turned out to be 1.1.

The compound `O=C1c2ccccc2[C@](Cc2ccccc2I)(C(=O)O)[C@H](c2ccc(CO)cc2)N1Cc1ccccc1C(F)(F)F` returned a composite z-score of 0.464.

Turning to `O[C@@H](Cc1ccccc1)[C@@H](/C=C/c1ccccc1)NCc1ccccc1Br`, the composite z-score was -1.45.

The compound `O=C(NCc1ccccc1)[C@@H]1c2ccccc2C(=O)N(Cc2cc(F)cc(C(F)(F)F)c2)[C@H]1c1ccc(CO)cc1` came in with a composite z-score of 0.243.

On to `CCCCN1CC=CC23O[C@@H]4/C=C\CCCOC(=O)C4[C@H]2C(=O)N(C(C)CO)[C@@H]3C1=O` (some centres undefined), for which the composite z-score is -0.969.

In the case of `CC(C)C(CO)N1C(=O)[C@@H]2[C@H]3C(=O)OCC=C[C@H]3OC23C=CCN(c2ccc4ccccc4c2)C(=O)[C@@H]13` (some centres undefined), the composite z-score is -1.15.

Compound `C=C(/C(=C/C[C@@H](OC(=O)c1ccncc1)c1ccc(CO)o1)c1cc(C(=O)OC)ccc1OC)C(C)C` registered a composite z-score of 1.14.

For the compound `C=CC[C@@]1(C(=O)OC)N=C(c2ccc(OCCCO)cc2)O[C@@H]1c1ccccc1CN=[N+]=[N-]`, the composite z-score was -0.215.

`[N-]=[N+]=Nc1ccccc1[C@H]1OC(c2ccc(OCCCO)cc2)=N[C@@]1(CCS(=O)(=O)c1ccccc1)C(=O)N1CCOCC1` showed a composite z-score of 1.16.

In turn, `C=CCN1C(=O)[C@@]2(O[C@@H](CCO)[C@H]([Si](C)(C)c3ccc(OC)cc3)[C@H]2C)c2cc(N3C(=O)COc4ccccc43)ccc21` came in with a composite z-score of 0.324.

As to `CCCC[C@H]1OB(O)C[C@H]2C1=C(COc1ccccc1)C[C@H]1C(=O)N(Cc3ccccc3)C(=O)[C@H]12`, the composite z-score was 0.103.

As to `C#C[C@H](O[Si](C#CCCCCCC)(C(C)C)C(C)C)c1ccccc1`, the composite z-score came to 0.173.

In turn, `C=CCNC(=O)[C@H]1[C@@H]2C(=O)O[C@@H](c3ccccc3)[C@@H](c3ccccc3)N2[C@@H](c2ccc(O)cc2)[C@]12C(=O)Nc1ccc(C#Cc3ccc(OC)cc3)cc12` yielded a composite z-score of 1.23.

As for `[N-]=[N+]=NCc1ccccc1C[C@@]1(C(=O)NCc2ccccc2)N=C(c2ccc(OCCCO)cc2)O[C@@H]1c1ccccc1CN=[N+]=[N-]`, the composite z-score was 1.13.

Regarding `C[N+](C)(C)CCCC[C@@H]1NC(=O)[C@H]2C[C@@H](C(=O)O)[C@@H](c3cccc(OCCO)c3)N2C1=O`, the composite z-score came to 1.36.

Regarding `C=CCN1Cc2ccccc2C[C@@]2(COC(c3ccc(OCCCO)cc3)=N2)C1=O`, the composite z-score worked out at 0.597.

In turn, `[N-]=[N+]=NCc1ccccc1C[C@]1(C(N)=O)N=C(c2ccc(OCCCO)cc2)O[C@H]1c1ccccc1N=[N+]=[N-]` came in with a composite z-score of 1.

`CC(C)N1C(=O)c2ccccc2[C@](C)(C(=O)NCCCN(C)C)[C@@H]1c1ccc(CO)cc1` registered a composite z-score of 1.4.

Take `COCCOC(=O)N1C(=O)[C@@]2(c3ccccc31)[C@H](C(=O)N1CCCCCCC1)[C@H]1C(=O)O[C@H](c3ccccc3)[C@H](c3ccccc3)N1[C@@H]2c1ccccc1OCCO`: the composite z-score amounted to 1.29.

Consider `C=C(COC)C(=O)CC[C@@H](OC(=O)c1ccccc1-c1ccccc1C(=O)O)c1ccc(CO)o1`, for which the composite z-score was 0.464.

The compound `COCCn1c(C(=O)N2CCCC2)cc2c1C[C@H]1CN(C(=O)c3ccccc3)[C@@](Cc3ccc(OC)cc3)(C(=O)OC)[C@@H]21` had a composite z-score of 0.194.

Turning to `COc1ccc([Si](C)(C)[C@H]2[C@H](CC(=O)N3CCC[C@H]3CO)O[C@@]3(C(=O)N(c4ccccc4)c4ccccc43)[C@@H]2C)cc1`, the composite z-score was -0.828.

As to `C=CCC(OC(C)=O)[C@@H]1[C@@H](N(Cc2cc3ccccc3o2)C(=O)c2ccc(-c3ccccc3)cc2)c2cc(OCCCO)ccc2N1C(=O)Cc1ccc2ccccc2c1` (some centres undefined), the composite z-score is -0.418.

`C/C=C/[C@H](CCn1cc([C@H](O)c2ccccc2)nn1)[Si](C)(C)c1ccc(OC)cc1`: the composite z-score was -0.855.

For the compound `CCCC[C@@H]1C[C@H]1[C@@H](NC(=O)c1ccccc1)c1ccccc1`, the composite z-score was -0.949.

`O=C1OCCC=C[C@H]2OC34C=CCN(c5ccc6ccccc6c5)C(=O)[C@H]3N(CCCCCCO)C(=O)[C@@H]4C12` (some centres undefined): the composite z-score is -0.817.

Consider `COc1ccc([Si](C)(C)[C@H]2[C@H](CC(=O)N(CCO)Cc3ccccc3)O[C@@]3(C(=O)N(Cc4cccc(N5C(=O)c6cccc7cccc5c67)c4)c4ccccc43)[C@@H]2C)cc1`, for which the composite z-score was determined as 0.0107.

For `C=CCC(OC(C)=O)[C@@H]1[C@@H](N(Cc2cc3ccccc3o2)C(=O)c2cccc3ccccc23)c2cc(OCCCO)ccc2N1C(=O)Cc1ccc(OC)cc1` (some centres undefined), the composite z-score turned out to be 0.12.

Turning to `COC(=O)[C@@]1(Cc2ccc(OC)cc2)[C@H]2c3cc(C(=O)N4CCCC4)n(CCc4ccccn4)c3C[C@H]2CN1C(=O)c1ccccc1`, the composite z-score was -0.282.

As to `C=CCN1C(=O)[C@]2(Cc3ccccc31)N=C(c1ccc(OCCCO)cc1)O[C@@H]2c1ccccc1`, the composite z-score was determined as 0.881.

`CCCC[C@H]1OB(O)C[C@H]2C1=C(C)Cn1c(=O)n(-c3ccccc3)c(=O)n12` had a composite z-score of 0.37.

For the compound `CCN(CC)c1ccc(N2CC=CC34O[C@@H]5C=CCOC(=O)[C@@H]5[C@H]3C(=O)N(CCCCCO)[C@@H]4C2=O)cc1` (some centres undefined), the composite z-score is -0.453.

The compound `C#C[C@H]1Oc2ccccc2S(=O)(=O)N2CCC[C@@H]12` yielded a composite z-score of 0.0695.

For the compound `O=C1C[C@@](C(=O)O)(c2ccc([N+](=O)[O-])cc2)[C@@H](c2ccc(CO)cc2I)N1CC12CC3CC(CC(C3)C1)C2`, the composite z-score stood at 0.48.

Regarding `CCOC(=O)N1C(c2ccc(OCCCO)cc2)=NC(C(=O)OC)N1C(=O)OCC` (centres undefined), the composite z-score was found to be 1.28.

These data come from PubChem BioAssay.
